Here are results for 27 compounds from PubChem BioAssay (Tox21).

Each structure is given as a SMILES string. Unmarked numbers belong to inactive results. Records with an inconclusive call do not appear. Active and inactive are the calls of the source. Unless noted, the call rests on the fitted dose curve; in most records, active means well fitted curve in the direction sought with a large enough effect in the repeat runs; inconclusive means weak or mixed curves; inactive means no such curve, though single readings can be large; an effect the other way counts as inactive or inconclusive.

A short description of assay [1]: qHTS assay to identify small molecule agonists or antagonists of the thyroid stimulating hormone receptor (TSHR) signaling pathway - wild type cell line counter screen (AID 1259384; calls by dose curve). The method, boiled down:
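Wild-type HEK293 cells were plated 18 h at 37 C/5% CO2, pin-dosed with compound plus Ro20-1724 medium, held 30 min at room temperature, then given cAMP-d2 and anti-cAMP-cryptate; fluorescence was read after 1 h. Fifteen concentrations, triplicate.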
In general terms: In qHTS, concentration-response curves come from the screen itself.

For assay [2], the target named is Thyrotropin receptor (Homo sapiens) (UniProt P16473). Briefly: qHTS assay to identify small molecule antagonists of the thyroid stimulating hormone receptor (TSHR) signaling pathway (AID 1259385; calls by dose curve; further: nearly all actives have a fitted effect of over 20% in size). The essentials:
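TSHR-HEK293 cells were plated and held 18 h at 37C/5% CO2, then given compound plus Ro20-1724 and stimulated with TSH at 1.5 ng/mL final. After 30 min at room temperature, cAMP was detected with cAMP-d2/anti-cAMP-cryptate (1 h) by fluorescence.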

Assay [3] is described as follows: qHTS assay to identify small molecule agonists of the estrogen receptor alpha (ER-alpha) signaling pathway in the presence of an antagonist - cell viability counter screen (AID 1259386).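 Further: series mostly up to about 92 µM; cells exposed to compounds for 22 h at 37 °C before the viability read; nearly all actives have a fitted effect of over 30% in size.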 The essentials:
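The test measures whether compounds kill ER-alpha reporter cells (VM7Luc4E2) under antagonist co-treatment (ICI-182,780, 10.0nM). Fluorescence from CellTiter-Fluor is read after a 22hr exposure.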

Assay [4] addresses Progesterone receptor (Homo sapiens) (UniProt P06401). Briefly: qHTS assay to identify small molecule agonists of the progesterone receptor (PR) signaling pathway (AID 1346784; calls by dose curve; further: nearly all actives have a fitted effect of over 30% in size; further: potency means the concentration at half of the fitted maximal effect). The essentials:
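Fluorescence from LiveBLAzer B/G FRET substrate cleavage (2 hr, RT) reported PR activation in PR-UAS-bla HEK 293T cells treated 16 hr at 37C/5% CO2 with compounds; medium contained 2% charcoal-stripped FBS.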

The target is the same in assay [5]. Nature of the assay: qHTS assay to identify small molecule antagonists of the progesterone receptor (PR) signaling pathway (AID 1346795; active means well fitted inhibition curve with a large enough effect in the signal ratio in the repeat runs, not every such curve was filed as active; the % refers to the signal ratio; further: potency means the concentration at half of the fitted maximal effect). The method, boiled down:
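Fluorescence intensity measured 2 hr after adding beta-lactamase FRET substrate to PR-UAS-bla HEK293T cells that had been co-treated 16 hr with compound and 1 nM R5020 (final concentration) in 2% charcoal-stripped FBS.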

The nature of assay [6]: qHTS assay to identify small molecule antagonists of the progesterone receptor (PR) signaling pathway - cell viability counter screen (AID 1346798). Further: series mostly up to about 92 µM; nearly all actives have a fitted effect of over 50% in size. The essentials:
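CellTiter-Glo luminescence; PR-UAS-bla HEK293T, 3,000 cells/well; compound + R5020, 16 hr, 37C/5% CO2; 30 min RT before read.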

Assay [7] in a line: qHTS assay to identify small molecule agonists of the progesterone receptor (PR) signaling pathway - cell viability counter screen (AID 1346799; calls by dose curve; further: nearly all actives have a fitted effect of over 45% in size). The essentials:
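In parallel with the beta-lactamase readout, cytotoxicity toward PR-UAS-bla HEK293T cells was measured by CellTiter-Glo luminescence following 16 hr compound incubation in 2% charcoal-stripped FBS medium.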

Assay [8] in a line: qHTS assay to identify small molecule antagonists of the TGF-beta/Smad signaling pathway - cell viability counter screen (AID 1346824). Further: nearly all actives have a fitted effect of over 50% in size. The essentials: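 SBE-bla HEK 293T cells were plated overnight at 37 C, then given compounds in DMSO plus TGF-beta1 (added as 0.25 ng/mL solution) for 5 hr. After the bla read, CellTiter-Glo was added to the same wells and luminescence read after 30 min at room temperature.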

The nature of assay [9]: qHTS assay to identify small molecule agonists of the TGF-beta/Smad signaling pathway - cell viability counter screen (AID 1346829). Further: top concentration of the series differs between compounds; nearly all actives have a fitted effect of over 45% in size. The method, boiled down:
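Compound-treated SBE-bla HEK 293T cells (5 hr, 37 C) were assessed for viability with CellTiter-Glo in parallel with the reporter read.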

Assay [10] deals with Estrogen receptor (Homo sapiens) (UniProt P03372). Briefly: qHTS assay to identify small molecule agonists of the estrogen receptor alpha (ER-alpha) signaling pathway in the presence of an antagonist (AID 1259383; calls by dose curve; further: top concentration of the series differs between compounds; nearly all actives have a fitted effect of over 15% in size). The method, boiled down:
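Quantitative HTS confirmation: compounds titrated at 15 concentrations onto estrogen-deprived VM7Luc4E2 cells carrying a four-ERE luciferase construct, with ICI-182,780 present at 10.0nM final. Signal is luminescence after 22hr exposure.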
On the % scale 0 is the no-effect control and ±100 the full control effect.

Progesterone receptor (Homo sapiens), sequence (P06401 whole entry, looked up): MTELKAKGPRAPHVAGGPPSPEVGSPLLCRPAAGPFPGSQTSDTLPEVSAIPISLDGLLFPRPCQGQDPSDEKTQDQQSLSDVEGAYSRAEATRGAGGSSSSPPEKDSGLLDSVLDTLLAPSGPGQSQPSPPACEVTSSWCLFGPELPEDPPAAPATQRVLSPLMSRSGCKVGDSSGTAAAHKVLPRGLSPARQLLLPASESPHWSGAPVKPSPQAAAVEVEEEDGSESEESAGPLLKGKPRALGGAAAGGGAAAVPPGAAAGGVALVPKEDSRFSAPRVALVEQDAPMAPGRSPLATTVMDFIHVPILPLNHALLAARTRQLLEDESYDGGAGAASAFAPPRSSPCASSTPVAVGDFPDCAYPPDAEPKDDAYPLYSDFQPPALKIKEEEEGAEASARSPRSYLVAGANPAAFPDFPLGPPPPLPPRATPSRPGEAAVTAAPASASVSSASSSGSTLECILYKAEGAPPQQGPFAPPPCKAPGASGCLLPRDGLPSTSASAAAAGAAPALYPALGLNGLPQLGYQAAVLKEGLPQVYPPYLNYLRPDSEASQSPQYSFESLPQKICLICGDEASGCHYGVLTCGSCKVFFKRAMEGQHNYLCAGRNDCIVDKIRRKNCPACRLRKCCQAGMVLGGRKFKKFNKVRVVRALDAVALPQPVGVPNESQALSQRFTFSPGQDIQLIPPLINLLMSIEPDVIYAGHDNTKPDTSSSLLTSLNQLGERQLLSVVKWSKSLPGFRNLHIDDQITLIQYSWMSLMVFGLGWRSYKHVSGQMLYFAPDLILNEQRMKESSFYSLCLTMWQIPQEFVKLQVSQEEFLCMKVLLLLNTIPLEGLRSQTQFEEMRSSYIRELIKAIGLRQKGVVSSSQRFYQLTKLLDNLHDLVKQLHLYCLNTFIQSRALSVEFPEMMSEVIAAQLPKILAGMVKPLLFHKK
Thyrotropin receptor (Homo sapiens), sequence (P16473 whole entry, looked up): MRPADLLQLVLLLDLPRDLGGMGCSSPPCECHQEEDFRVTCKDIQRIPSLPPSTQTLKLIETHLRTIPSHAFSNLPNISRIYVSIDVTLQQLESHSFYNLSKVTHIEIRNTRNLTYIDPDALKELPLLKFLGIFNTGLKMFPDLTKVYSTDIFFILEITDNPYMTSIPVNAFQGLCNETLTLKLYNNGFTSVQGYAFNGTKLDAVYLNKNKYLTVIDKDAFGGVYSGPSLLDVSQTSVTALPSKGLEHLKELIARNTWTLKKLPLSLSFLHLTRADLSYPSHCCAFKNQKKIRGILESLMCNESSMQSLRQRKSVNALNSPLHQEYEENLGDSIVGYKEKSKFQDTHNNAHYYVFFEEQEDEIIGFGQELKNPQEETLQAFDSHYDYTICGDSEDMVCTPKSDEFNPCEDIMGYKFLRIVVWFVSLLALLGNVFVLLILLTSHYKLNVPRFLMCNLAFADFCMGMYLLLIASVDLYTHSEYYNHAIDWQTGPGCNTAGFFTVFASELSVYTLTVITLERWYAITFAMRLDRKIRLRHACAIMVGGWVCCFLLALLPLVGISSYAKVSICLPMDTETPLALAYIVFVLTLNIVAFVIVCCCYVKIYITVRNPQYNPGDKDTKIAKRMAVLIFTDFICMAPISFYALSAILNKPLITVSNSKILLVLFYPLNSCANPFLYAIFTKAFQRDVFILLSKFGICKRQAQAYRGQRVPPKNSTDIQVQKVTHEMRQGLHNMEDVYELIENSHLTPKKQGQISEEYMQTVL
Estrogen receptor (Homo sapiens), sequence (P03372 whole entry, looked up): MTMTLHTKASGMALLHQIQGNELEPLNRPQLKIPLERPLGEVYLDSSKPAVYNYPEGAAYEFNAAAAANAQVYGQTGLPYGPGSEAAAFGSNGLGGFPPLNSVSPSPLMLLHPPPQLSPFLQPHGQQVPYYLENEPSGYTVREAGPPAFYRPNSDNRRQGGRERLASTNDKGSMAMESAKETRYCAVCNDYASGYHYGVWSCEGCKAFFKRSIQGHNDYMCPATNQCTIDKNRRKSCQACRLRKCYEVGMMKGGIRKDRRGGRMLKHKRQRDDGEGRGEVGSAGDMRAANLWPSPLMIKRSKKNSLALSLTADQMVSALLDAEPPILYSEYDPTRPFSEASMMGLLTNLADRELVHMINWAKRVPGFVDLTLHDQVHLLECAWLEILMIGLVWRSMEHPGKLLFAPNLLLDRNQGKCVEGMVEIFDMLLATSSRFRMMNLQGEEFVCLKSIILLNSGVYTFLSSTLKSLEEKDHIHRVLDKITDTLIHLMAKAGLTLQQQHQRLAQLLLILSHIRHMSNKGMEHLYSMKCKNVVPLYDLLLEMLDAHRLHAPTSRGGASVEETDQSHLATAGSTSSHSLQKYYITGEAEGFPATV

In the case of `CNCCc1ccccn1`, the compound was classed as inactive in [1], in assay [2], in [3], in [6], in [8] and in assay [9]. Further, the Potency entry in assay [4], in assay [5] and in assay [7] was “inactive” throughout.
As to `CCCCCC(CC)OC(=O)CCCOc1ccc(Cl)cc1Cl` (centres undefined), the compound was called inactive in [1], in assay [2], in assay [3], in assay [8] and in assay [9]. For the same compound, the Potency entry in assay [4], in assay [5] and in [7] was “inactive” each time.
As to `CCOc1ccccc1OCCN[C@H](C)Cc1ccc(OC)c(S(N)(=O)=O)c1`, the result in assay [1], in assay [2], in assay [3], in assay [8] and in assay [9] was inactive. Moreover, the Potency entry in [4], in assay [5] and in [7] was “inactive” in each case.
On to `Cc1cc(N)no1`, for which the outcome in assay [1], in [2], in [3] and in assay [9] was inactive. Moreover, the Potency result in assay [4], in assay [5] and in [7] was “inactive” throughout.
`O=Cc1ccccc1S(=O)(=O)O`: the outcome in assay [1], in [2], in [3], in [6], in assay [8] and in assay [9] was inactive. Besides, the Potency result in assay [4], in assay [5] and in assay [7] was “inactive” each time.
Consider `CC1=C(O)C(=O)CO1`, for which the Potency result in assay [10], in assay [4], in assay [5] and in assay [7] was “inactive” in each case. Moreover, the outcome in [3], in assay [8] and in [9] was inactive.
Consider `c1cc2ccc3ccc4ccc5cccc6c(c1)c2c3c4c56`, for which the cAMP activity change in assay [1] was 5.35% [at 3.27 µM]. Besides, the activity change, negative = inhibition was -1.71% [at 3.27 µM] in assay [2] and 17.5% [at 3.27 µM] in assay [5]. The activity change, negative = cytotoxicity is 1.86% [at 3.27 µM] in [3] and 8.19% [at 2.72 µM] in [9]. For the same compound, the Potency in assay [4] is 0.385 µM (active). Also, the viability change, negative = cytotoxic in assay [8] is 5.15% [at 2.72 µM].
For the compound `COc1cc(C(=O)NC2CCCNC2)cc(OC)c1OC` (centres undefined), the compound was called inactive in [1], in assay [2], in assay [3], in [6], in [8] and in assay [9]. For the same compound, the Potency entry in [4] and in [5] was “inactive” throughout.
Consider `CC12CCCC=C1C(=O)OC2=O` (centres undefined), for which the compound was classed as inactive in assay [1], in assay [2], in assay [3], in assay [6], in assay [8] and in assay [9]. Further, the Potency result in assay [4], in assay [5] and in assay [7] was “inactive” in each case.
As for `C=CCN1CCc2nc(N)sc2CC1`, the compound was called inactive in assay [1], in [2], in [3], in assay [6], in [8] and in assay [9]. In addition, the Potency entry in [4] and in assay [5] was “inactive” throughout.
For `COc1ccc2cc(CCC(C)=O)ccc2c1`, the call in assay [1], in [2], in [3], in [6], in assay [8] and in [9] was inactive. The Potency result in assay [4] is “inactive”. In addition, the Potency in assay [5] was 13.3 µM (active).
For the compound `CCCCCCC(=O)c1ccccc1`, the compound was called inactive in [1], in [2], in [3], in assay [6] and in [8]. Moreover, the Potency entry in assay [4], in [5] and in assay [7] was “inactive” each time.
Take `N=C(N)N`: the outcome in [1], in [2], in assay [3], in [6] and in assay [9] was inactive. In addition, the Potency entry in assay [4], in assay [5] and in assay [7] was “inactive” each time.
Take `CCN(CC)CC(=O)Oc1ccc(NC(C)=O)cc1`: the compound was classed as inactive in [1], in [2], in [3], in assay [6], in assay [8] and in assay [9]. Also, the Potency entry in [4], in assay [5] and in assay [7] was “inactive” throughout.
Turning to `CCCCCCCCC1CO1` (centres undefined), the outcome in assay [1], in assay [2], in assay [3], in [6], in assay [8] and in [9] was inactive. Also, the Potency entry in assay [4], in assay [5] and in assay [7] was “inactive” throughout.
On to `CCOC(=O)COc1ccc2c(C)c(CCN(CC)CC)c(=O)oc2c1Cl`, for which the Potency entry in assay [10], in [4], in assay [5] and in assay [7] was “inactive” in each case. Besides, the result in assay [3], in [8] and in assay [9] was inactive.
With `O=C1CCCc2c(O)cccc21`, the Potency entry in assay [10], in assay [4], in assay [5] and in assay [7] was “inactive” in each case. Moreover, the outcome in [3], in assay [8] and in [9] was inactive.
For `NC(=O)CC[C@@H](N)C(=O)O`, the outcome in assay [1], in [2], in assay [3], in assay [6], in assay [8] and in assay [9] was inactive. The Potency result in assay [4], in assay [5] and in assay [7] was “inactive” throughout.
As for `COC(=O)c1cc(Cl)c(NC(C)=O)cc1OC`, the compound was called inactive in assay [1], in assay [2], in assay [3], in assay [8] and in [9]. The Potency entry in assay [4] and in assay [5] was “inactive” in each case.
With `O=c1[nH]c(=O)c2cn[nH]c2[nH]1`, the outcome in [3], in assay [6] and in assay [8] was inactive. The Potency result in [4], in assay [5] and in assay [7] was “inactive” each time.
As for `CC(=O)c1ccc(O)c(C(N)=O)c1`, the result in assay [1], in [3], in assay [8] and in assay [9] was inactive. Besides, the Potency entry in assay [4], in [5] and in [7] was “inactive” throughout.
With `CC1(C)CC(N)CC(C)(C)N1`, the outcome in assay [1] and in assay [8] was inactive. Besides, the Potency result in assay [4], in assay [5] and in [7] was “inactive” in each case.
For `CCCc1ncc(C(=O)O)s1`, the outcome in assay [3], in [6], in assay [8] and in [9] was inactive. In addition, the Potency result in [4], in assay [5] and in assay [7] was “inactive” in each case.
For the compound `O=C(O)CCC(=O)Nc1ccc(S(=O)(=O)Nc2nccs2)cc1`, the outcome in [3], in assay [6], in assay [8] and in assay [9] was inactive. The Potency entry in assay [4], in assay [5] and in assay [7] was “inactive” throughout.
For `O=C1Nc2ccccc2C1=O`, the call in [1], in assay [3], in [8] and in [9] was inactive. For the same compound, the Potency result in assay [4], in assay [5] and in assay [7] was “inactive” in each case.
Turning to `CC[N+](C)(CC)CC`, the outcome in [3], in assay [6] and in [8] was inactive. Further, the Potency entry in assay [4], in [5] and in assay [7] was “inactive” throughout.
Consider `C=C(C)C(=O)OCCOC1CC2CC1C1C=CCC21` (centres undefined), for which the compound was classed as inactive in assay [1], in [3], in assay [6] and in [9]. In addition, the Potency entry in [4], in [5] and in [7] was “inactive” in each case.
